In PMC5700166:

Each sequence was assayed against T1, GST-Co-NF-kB (Capsaspora owczarzaki, UniProt F1ARL5 200-546) (assay: protein-binding microarray (PBM); PBM: ~300 nM protein, 6 mM HEPES pH 7.8, 80 mM KCl, 0.5 mM EDTA, 0.5 mM EGTA, 6% glycerol, 35 ng/ul poly-dIdC, 1% milk, 1 h, room temperature; Ap Aiptasia and Nv Nematostella (sea anemones) / Co Capsaspora / Aq Amphimedon (sponge) / Dm Drosophila / Hu human; RHD is the Rel homology domain; high values mean tight binding). Settings: dsDNA, one strand shown.
T1 sequence: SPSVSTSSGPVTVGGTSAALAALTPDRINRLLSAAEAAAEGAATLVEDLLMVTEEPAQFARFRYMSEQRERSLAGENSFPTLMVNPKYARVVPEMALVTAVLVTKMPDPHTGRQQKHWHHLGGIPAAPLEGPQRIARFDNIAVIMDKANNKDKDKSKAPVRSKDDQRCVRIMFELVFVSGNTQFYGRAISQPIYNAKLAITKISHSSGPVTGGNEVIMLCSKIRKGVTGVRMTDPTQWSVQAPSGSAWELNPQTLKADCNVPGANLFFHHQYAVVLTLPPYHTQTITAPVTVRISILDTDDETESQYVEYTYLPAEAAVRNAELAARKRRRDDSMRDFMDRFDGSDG

Sequence	binding signal [z-score]
CCGATTAACATCACCCACGAGGGTGATGTTAATCGGGTCTTGATTCGCTTGACGCTGCTG	1.35
CCGATTAACATCACCCGCTTTATTGATGTTAATCGGGTCTTGATTCGCTTGACGCTGCTG	1.23
CCGATTAACATCACCTTCTTTACTGATGTTAATCGGGTCTTGATTCGCTTGACGCTGCTG	1.57
CCGATTAACATCAGGAAAAAAACTGATGTTAATCGGGTCTTGATTCGCTTGACGCTGCTG	1.06
CCGATTAACATCACAATAACGGGTGATGTTAATCGGGTCTTGATTCGCTTGACGCTGCTG	1.26
CCGATTAACATCAGGTCACCCCATGATGTTAATCGGGTCTTGATTCGCTTGACGCTGCTG	2.51
CCGATTAACATCACCCACGACGATGATGTTAATCGGGTCTTGATTCGCTTGACGCTGCTG	1.01
CCGATTAACATCAATGTCGGTGGTGATGTTAATCGGGTCTTGATTCGCTTGACGCTGCTG	1.2
CCGATTAACATCAGGGTGTAGTTTGATGTTAATCGGGTCTTGATTCGCTTGACGCTGCTG	1.14
CCGATTAACATCACCCAAAGTTTTGATGTTAATCGGGTCTTGATTCGCTTGACGCTGCTG	1.24
CCGATTAACATCACCAAGTATAGTGATGTTAATCGGGTCTTGATTCGCTTGACGCTGCTG	1.42
CCGATTAACATCAAGAGAGAAAGTGATGTTAATCGGGTCTTGATTCGCTTGACGCTGCTG	1.16
CCGATTAACATCATCGCGGGTAGTGATGTTAATCGGGTCTTGATTCGCTTGACGCTGCTG	1.37
CCGATTAACATCAGTAGGTGAAGTGATGTTAATCGGGTCTTGATTCGCTTGACGCTGCTG	1.02
CCGATTAACATCAGGGAGCGGTTTGATGTTAATCGGGTCTTGATTCGCTTGACGCTGCTG	1.07
CCGATTAACATCACCCTACAAGTTGATGTTAATCGGGTCTTGATTCGCTTGACGCTGCTG	3.08
CCGATTAACATCATGTCGGGTGATGATGTTAATCGGGTCTTGATTCGCTTGACGCTGCTG	1.26
CCGATTAACATCAGGGTATAACGTGATGTTAATCGGGTCTTGATTCGCTTGACGCTGCTG	1.1
CCGATTAACATCAAGGGTGGAAATGATGTTAATCGGGTCTTGATTCGCTTGACGCTGCTG	1.66
CCGATTAACATCAGGGCAAAAAATGATGTTAATCGGGTCTTGATTCGCTTGACGCTGCTG	1.84
CCGATTAACATCATACCTCCCGTTGATGTTAATCGGGTCTTGATTCGCTTGACGCTGCTG	1.01
CCGATTAACATCACAAATTTTCCTGATGTTAATCGGGTCTTGATTCGCTTGACGCTGCTG	1.2
CCGATTAACATCACCCATTTCCGTGATGTTAATCGGGTCTTGATTCGCTTGACGCTGCTG	1.41
